Experimental findings from article PMC4336329 (PLoS ONE, 2015) are described below.

Among all 310,000 compounds or so, about 14,000 (4.5%) showed an effect of 50% or more. The effect is printed as a negative number. The entries come from a sample that favours strong results as a whole.
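Note: peak tail current of the secondary pulse compared with the same well before compound.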

The target in the assay is human ether-à-go-go-related gene (hERG) potassium channel (human, UniProt Q12809). In words: primary screen, population patch clamp on CHO cells stably expressing hERG; higher = less effect of the substance.
Chain of human ether-à-go-go-related gene (hERG) potassium channel (Q12809 whole entry, looked up): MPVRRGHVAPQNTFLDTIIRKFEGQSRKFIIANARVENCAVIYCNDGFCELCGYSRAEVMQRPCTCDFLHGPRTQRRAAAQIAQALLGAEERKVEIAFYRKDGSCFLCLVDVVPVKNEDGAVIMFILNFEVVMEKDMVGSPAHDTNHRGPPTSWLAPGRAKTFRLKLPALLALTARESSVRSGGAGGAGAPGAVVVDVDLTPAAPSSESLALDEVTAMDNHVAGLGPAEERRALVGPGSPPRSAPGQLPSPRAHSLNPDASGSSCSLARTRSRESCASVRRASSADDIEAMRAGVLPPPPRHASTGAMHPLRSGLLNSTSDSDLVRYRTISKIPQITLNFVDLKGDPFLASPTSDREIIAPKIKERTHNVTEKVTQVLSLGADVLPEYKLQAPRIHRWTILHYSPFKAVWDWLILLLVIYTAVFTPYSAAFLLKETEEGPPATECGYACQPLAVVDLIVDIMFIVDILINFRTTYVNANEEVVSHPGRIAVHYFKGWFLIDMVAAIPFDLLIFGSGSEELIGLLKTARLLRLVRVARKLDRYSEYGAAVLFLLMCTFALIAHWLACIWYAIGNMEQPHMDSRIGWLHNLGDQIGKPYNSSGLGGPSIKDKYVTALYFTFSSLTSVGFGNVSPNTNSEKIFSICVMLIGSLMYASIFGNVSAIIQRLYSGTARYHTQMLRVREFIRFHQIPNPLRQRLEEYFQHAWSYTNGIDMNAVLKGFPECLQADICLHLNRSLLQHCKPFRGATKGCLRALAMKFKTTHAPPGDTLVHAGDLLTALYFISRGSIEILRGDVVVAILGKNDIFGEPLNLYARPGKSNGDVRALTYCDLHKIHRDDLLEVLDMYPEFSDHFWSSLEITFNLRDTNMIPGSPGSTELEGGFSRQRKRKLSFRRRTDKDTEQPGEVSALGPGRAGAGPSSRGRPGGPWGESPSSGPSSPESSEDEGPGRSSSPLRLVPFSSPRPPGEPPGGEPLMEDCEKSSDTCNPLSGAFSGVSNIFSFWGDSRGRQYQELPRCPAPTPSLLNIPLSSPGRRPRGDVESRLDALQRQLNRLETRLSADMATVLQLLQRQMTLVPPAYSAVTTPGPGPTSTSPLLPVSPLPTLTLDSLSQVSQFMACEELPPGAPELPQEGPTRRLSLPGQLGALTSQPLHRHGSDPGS
Take `C=CCC1(N(C(C)=O)c2ccccc2)CCCCC1`: the “hERG current change (%, negative = inhibition) at 10uM” value is listed as 5.28%.
Under `O=C(O)c1ccc(N/N=C/c2ccc(-c3ccc(Cl)cc3Cl)o2)cc1` stands 10.7%; under `CCOC(=O)N1CCc2c(sc(NC(=O)Cc3ccccc3)c2C(=O)c2ccc(OC)cc2)C1`, 13.7%.
On to `COc1ccc(Cl)cc1NC(=O)C(C)N1CCc2ccccc21` (centres unmarked), for which the “hERG current change (%, negative = inhibition) at 10uM” value was 23.9%.
Regarding `COCCn1c(SCC(=O)Nc2ccccc2OC)nc2ccccc21`, the “hERG current change (%, negative = inhibition) at 10uM” value is given as -25.4%.
The same measure for `Cc1ccc(C)c(Cn2nnc3c(=O)[nH]c(C4CCCN(C(=O)c5ccco5)C4)nc32)c1` (centres unmarked): -38.3%; for `c1cc(-c2cn(C[C@H]3CC[C@@H]([C@@H]4CC[C@H](Cn5cc(-c6ccsc6)nn5)O4)O3)nn2)cs1`: -75.5%.
The same measure for `Br.O=C(CN1CCSC1=NCc1ccccc1)c1ccc(Cl)cc1`: -53.9%; for `CC(C)(C)C(=O)NC(=S)Nc1ccccc1C(=O)NC1CCCCC1`: -18%; for `CC1CCN(CCC(=O)Nc2ccccc2)CC1`: -10.1%.
Under `COc1ccc(C2=NN(C(=O)c3ccco3)C(c3ccco3)C2)cc1OC` (centres unmarked) stands 7.24%.
With `COc1ccc(CN(CC(=O)NCCc2ccccc2)C(=O)CCC(=O)Nc2ccccn2)cc1`, the “hERG current change (%, negative = inhibition) at 10uM” value is on record as -27.1%.
Turning to `COc1ccc(Cn2c(O)c(C=Nc3ccc(O)cc3)c3ccccc3c2=O)cc1`, the “hERG current change (%, negative = inhibition) at 10uM” value is recorded as 1.27%.
Consider `COc1ccc(CN2CCc3c([nH]c4ccccc34)C2)c(OC)c1C`, for which the “hERG current change (%, negative = inhibition) at 10uM” value was -62.4%.
With `CCCCn1c(=NC(=O)c2ccco2)c(C(=O)OCC)cc2c(=O)n3cccc(C)c3nc21`, the “hERG current change (%, negative = inhibition) at 10uM” value is reported as -81.6%.
The same measure for `CCC(=O)Nc1ccc(N/C(N)=N/c2nc(C)cc(C)n2)cc1`: -4.25%.
Under `CC(C)Cn1c(=O)c2c(nc3n2CCCN3CCc2ccccc2)n(C)c1=O` stands -76%; under `CC(/C=C/c1ccccc1)=N\NC(=O)CNC(=O)c1ccccc1Cl`, 7.15%.
Turning to `O=c1[nH]c2cc3c(cc2cc1CN(Cc1cccnc1)C(=S)NCc1ccco1)OCCO3`, the “hERG current change (%, negative = inhibition) at 10uM” value came to -5.62%.
In the case of `CCNC(=O)NC1(C(=O)N2CCC(Cc3ccccc3)CC2)CCCCC1`, the “hERG current change (%, negative = inhibition) at 10uM” value was 21.7%.
Under `CCOC(=O)N1CCN(c2c(N3CCN(c4cccc(C(F)(F)F)c4)CC3)c(=O)c2=O)CC1` stands -46.4%; under `CS(=O)(=O)N(CC(=O)N1CCN(Cc2ccccc2)CC1)c1ccc(F)cc1`, -3.35%; under `CCOc1ccc(S(=O)(=O)Nc2ccc(C(=O)NCC(c3ccco3)N3CCCCC3)cc2)cc1` (centres unmarked), -25.1%.
Under `COc1ccc(-c2cc(C(=O)NCCCN3CCCC3=O)c3ccccc3n2)cc1` stands -12%.
The same measure for `Cc1cc(C)n2nc(C(=O)OCC(=O)Nc3ccc4c(c3)OCO4)nc2n1`: -1.59%; for `N=c1c(C(=O)NCCc2ccccc2)cc2c(=O)n3ccccc3nc2n1Cc1ccco1`: -77.9%.
As to `Fc1ccc(C2c3[nH]c4ccccc4c3CCN2CCCn2cccn2)cc1` (centres unmarked), the “hERG current change (%, negative = inhibition) at 10uM” value was -70.1%.
Under `CN(C)CCCN(C(=O)c1cc(-c2cccs2)nc2ccccc12)c1nc2c(F)cccc2s1.Cl` stands -48.8%; under `Cc1cc(-c2ccc(C)c(S(=O)(=O)NCCCN(Cc3ccccc3)C(C)C)c2)on1`, -36.9%.
The same measure for `Cl.Clc1ccc(CNCCC2=CCCCC2)cc1`: -40%; for `COc1ccc(C)c2sc(N(CCN(C)C)C(=O)c3cccc(N4C(=O)CCC4=O)c3)nc12.Cl`: -57.9%.
In the case of `CCOC(=O)c1c(C)[nH]c(C)c1C(=O)COC(=O)c1cccc(S(=O)(=O)NC)c1`, the “hERG current change (%, negative = inhibition) at 10uM” value amounted to -7.56%.
Under `Cc1ccc(-n2c3c(cc(C(=O)NCc4ccco4)c2=O)C(=O)CC(C)(C)C3)cc1` stands -6.38%; under `O=C(NC(=S)Nc1ccccc1F)c1ccc(Br)o1`, 8.98%.
The same measure for `COc1ccc(-n2c(=O)c3c4c(sc3n(CC(=O)NCc3ccco3)c2=O)CCC4)c(OC)c1`: -4.75%.
In the case of `Cc1cccc(CCN=c2c([N+](=O)[O-])nn(-c3ccccc3)n2O)c1`, the “hERG current change (%, negative = inhibition) at 10uM” value was -15.5%.
With `CC1(c2nnc(Cc3ccccc3)o2)CC(c2ccc([N+](=O)[O-])cc2)=NO1` (centres unmarked), the “hERG current change (%, negative = inhibition) at 10uM” value is on record as -63.2%.
For the compound `Oc1c(/C=C/C=C/C=Nc2ccccc2)sc(=S)n1Cc1ccccc1`, the “hERG current change (%, negative = inhibition) at 10uM” value is on record as -5.14%.
With `COc1cc2c(cc1OC)CN(CC(=O)Nc1ccc(C)cc1)CC2`, the “hERG current change (%, negative = inhibition) at 10uM” value is on record as -16.4%.
Under `CCCCNC(=O)CCC(=O)Nc1ccc2nc(N3CCCCC3)cc(C)c2c1` stands -18.5%.
Consider `CCCCC(CC(O)COCCC)C(=O)NN` (centres unmarked), for which the “hERG current change (%, negative = inhibition) at 10uM” value is listed as 16.1%.
Regarding `CC(C)(C)c1nnc(NC(=O)NS(=O)(=O)c2ccccc2)s1`, the “hERG current change (%, negative = inhibition) at 10uM” value was 19.7%.
The same measure for `O=C(Nc1ccncc1)C1CCN(S(=O)(=O)c2ccccc2)CC1`: 3.04%; for `Cc1cc(C)nc(-n2nc(C)cc2NC(=O)CNC(C)c2ccccc2)n1` (centres unmarked): -62.2%; for `O=C(COC(=O)C1(c2ccccc2F)CCCC1)Nc1ncc(C(F)(F)F)cc1Cl`: -10.1%.
The same measure for `COc1ccccc1CNC(=O)CN(C)CC(=O)Nc1cccc(F)c1`: 4.16%; for `COc1cc(OC)c(OC)cc1CN1CCCC(C(=O)c2ccccc2SC)C1` (centres unmarked): -58.5%; for `O=C(Cc1cccs1)N/N=C/c1ccccn1`: -7.62%.
Take `O=C(NCCCN1CCOCC1)c1ccc(N2CCCC2)c([N+](=O)[O-])c1`: the “hERG current change (%, negative = inhibition) at 10uM” value is on record as -16.8%.
The same measure for `CCOC(=O)c1cnc(-c2ccccc2)nc1Oc1ccc(OC)cc1`: 14.2%.
With `CCOc1ccc(C2(C#N)CC[N+](C)(C)CC2)cc1.[Br-]`, the “hERG current change (%, negative = inhibition) at 10uM” value was 2.83%.
The same measure for `O=C(COc1ccc2ccccc2c1)N1CCN(Cc2ccncc2)CC1.O=C(O)C(=O)O`: -33.9%; for `CCOC(=O)/C=c1\s/c(=C\c2c(OC)ccc3ccccc23)c(=O)n1CC(=O)NCC1CCCO1` (centres unmarked): 2.13%.
`Cc1cc(C)nc(Nc2n[nH]c(C)n2)n1`: the “hERG current change (%, negative = inhibition) at 10uM” value is reported as 16.4%.
The same measure for `Cc1ccc(-c2c[n+](Cc3cccc(Cl)c3)c3n2CCC3)cc1.[Br-]`: -57.7%; for `CCOc1ccc(/C=C/[N+](=O)[O-])c2ccccc12`: -8.67%.
As to `CCC(O)C1CCN(Cc2cn(-c3ccc(OC)cc3)nc2-c2cccc(F)c2)CC1` (centres unmarked), the “hERG current change (%, negative = inhibition) at 10uM” value is on record as -75.3%.
As for `CCOC(=O)N1CCC(n2c(SCC(=O)N3CCCC3)nc3ccccc3c2=O)CC1`, the “hERG current change (%, negative = inhibition) at 10uM” value is given as -20.9%.
The same measure for `C/C(N)=C(/C#N)C(=O)COC(=O)CCS(=O)(=O)c1ccccc1`: 12.1%; for `CCOc1ccc(NC(=O)CN2C(=O)COc3ccc(Cl)cc32)cc1`: 0.412%; for `COc1ccc2nc(NC(=O)C3CCN(S(=O)(=O)c4cccs4)CC3)sc2c1`: -13.6%.
The same measure for `COc1ccc(S(=O)(=O)NC(C)C(=O)O)cc1` (centres unmarked): 1.62%; for `Cc1oc(-c2cc(F)ccc2F)nc1CN1CCCN(C(=O)c2ccco2)CC1`: -36.6%; for `CCN1CCN(c2c(Cl)cccc2NC(=O)c2ccc([N+](=O)[O-])o2)CC1`: -73.9%.
Consider `Clc1ccc(CSc2nnc(-c3cccnc3)n2Cc2ccco2)c(Cl)c1`, for which the “hERG current change (%, negative = inhibition) at 10uM” value was -68.7%.
The same measure for `CCN(CC(=O)Nc1ccc2c(c1)OCCO2)C(=O)CSCC(=O)Nc1ccc(C)cc1`: -31.1%.
The same measure for `Cc1cc(C(=O)Nc2ccc3c(c2)OCCO3)c2ccccc2n1`: 18.4%; for `O=C(Nc1ccnn1C1CCN(Cc2ccccc2OC(F)F)CC1)c1cccnc1`: -12.3%.
Under `COC(=O)c1cc(C(=O)c2ccc(Cl)cc2Cl)cn1C` stands -16.4%; under `COc1ccc(N(CC(O)CN2CCOCC2)S(=O)(=O)c2ccccc2)cc1` (centres unmarked), -12.1%; under `CCOC(=O)c1[nH]c2ccccc2c1NC(=O)C1CCCC1`, 3.28%.
With `Cc1cc(=O)oc2c1ccc1ccccc12`, the “hERG current change (%, negative = inhibition) at 10uM” value is recorded as 18.7%.
Turning to `C[NH+](C)CC(C)(C)CNS(=O)(=O)c1ccc(Cl)c(Cl)c1.[Cl-]`, the “hERG current change (%, negative = inhibition) at 10uM” value is listed as 4.29%.
The same measure for `CC(=O)c1c(C(C)=O)c(C)n(C2CCCCC2)c1C`: 2.97%.
Under `NC(=O)C1=C[C@H](C2CCCCC2)C[C@H](OCc2ccc(CO)cc2)O1` stands 2.51%; under `CO/N=C/c1cccn1-c1nccc(N(C)C)c1C#N`, -2.01%.
Consider `C=CCOc1ccccc1CN1CCC(n2nccc2NC(=O)c2ccccc2)CC1`, for which the “hERG current change (%, negative = inhibition) at 10uM” value is listed as -64.4%.
For the compound `Cc1ccc2nc(SCC(=O)N3CCC(C)CC3)nc(=O)n2c1`, the “hERG current change (%, negative = inhibition) at 10uM” value was -9.74%.
In the case of `CCC(C)(C)C1CCC2(CC1)NC(=O)N(CC(=O)NCCc1c[nH]c3ccccc13)C2=O` (centres unmarked), the “hERG current change (%, negative = inhibition) at 10uM” value is on record as -20.3%.
As for `COc1ccc(-c2c[n+]3c(n2-c2c(C)n(C)n(-c4ccccc4)c2=O)CCCCC3)cc1.[Br-]`, the “hERG current change (%, negative = inhibition) at 10uM” value is 4.43%.
The same measure for `COc1ccc(Cc2noc(CN3CCC(c4ccncc4)CC3)n2)cc1OC`: -20%.
For the compound `O=C1C=C(c2ccc(-c3ccccc3)cc2)C[C@@H](c2ccc(Cl)cc2)C1`, the “hERG current change (%, negative = inhibition) at 10uM” value was 21.8%.
With `COc1ccc(CC2(CO)CCN(Cc3cccc4nccnc34)CC2)cc1`, the “hERG current change (%, negative = inhibition) at 10uM” value is recorded as -70.9%.
In the case of `c1ccc(Cn2nnc3c(N4CCc5ccccc5C4)ncnc32)cc1`, the “hERG current change (%, negative = inhibition) at 10uM” value is -21.5%.
Turning to `O=C(O)c1nn2c(C(F)(F)F)cc(-c3cccs3)nc2c1Cl`, the “hERG current change (%, negative = inhibition) at 10uM” value is 1.4%.
The same measure for `COc1cc(CN2CCCC(C(=O)c3ccccc3SC)C2)cc(OC)c1` (centres unmarked): -74.4%.
